From ChEMBL document CHEMBL1961873, “Compounds: GSK PKIS; Assays: Nanosyn kinase panel” (2012)

Experiments:
[1] = target: Sphingosine kinase 1 (Homo sapiens) (UniProt Q9NYA1); conditions: at 1 µM;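 note: mean SPHK1 inhibition value reported from the GSK PKIS kinase panel screen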
[2] = target: T1, Sphingosine kinase 2 (Homo sapiens) (UniProt Q9NRA0); conditions: at 0.1 µM
T1 sequence (whole entry): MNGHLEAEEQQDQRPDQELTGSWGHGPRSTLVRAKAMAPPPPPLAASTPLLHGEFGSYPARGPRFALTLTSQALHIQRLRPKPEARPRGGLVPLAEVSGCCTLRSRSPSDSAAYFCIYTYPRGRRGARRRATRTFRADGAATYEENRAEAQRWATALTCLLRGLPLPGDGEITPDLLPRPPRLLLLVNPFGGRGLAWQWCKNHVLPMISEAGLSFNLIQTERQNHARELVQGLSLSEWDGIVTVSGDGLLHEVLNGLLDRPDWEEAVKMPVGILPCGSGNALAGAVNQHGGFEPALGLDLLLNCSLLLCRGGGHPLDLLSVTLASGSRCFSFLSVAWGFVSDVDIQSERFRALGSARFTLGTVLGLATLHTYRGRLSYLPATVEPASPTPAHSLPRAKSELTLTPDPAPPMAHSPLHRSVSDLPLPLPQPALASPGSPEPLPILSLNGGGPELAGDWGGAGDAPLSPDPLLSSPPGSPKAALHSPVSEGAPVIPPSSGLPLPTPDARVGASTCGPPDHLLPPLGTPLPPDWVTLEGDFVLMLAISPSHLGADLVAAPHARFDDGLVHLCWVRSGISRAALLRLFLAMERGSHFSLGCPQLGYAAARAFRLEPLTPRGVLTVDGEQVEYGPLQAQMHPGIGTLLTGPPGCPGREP

[3] = target: T1, Sphingosine kinase 2 (Homo sapiens); conditions: at 1 µM
[4] = target: Casein kinase II subunit alpha (Homo sapiens) (UniProt P68400); conditions: at 0.1 µM
Sequence of Casein kinase II subunit alpha (Homo sapiens) (P68400 whole entry, looked up): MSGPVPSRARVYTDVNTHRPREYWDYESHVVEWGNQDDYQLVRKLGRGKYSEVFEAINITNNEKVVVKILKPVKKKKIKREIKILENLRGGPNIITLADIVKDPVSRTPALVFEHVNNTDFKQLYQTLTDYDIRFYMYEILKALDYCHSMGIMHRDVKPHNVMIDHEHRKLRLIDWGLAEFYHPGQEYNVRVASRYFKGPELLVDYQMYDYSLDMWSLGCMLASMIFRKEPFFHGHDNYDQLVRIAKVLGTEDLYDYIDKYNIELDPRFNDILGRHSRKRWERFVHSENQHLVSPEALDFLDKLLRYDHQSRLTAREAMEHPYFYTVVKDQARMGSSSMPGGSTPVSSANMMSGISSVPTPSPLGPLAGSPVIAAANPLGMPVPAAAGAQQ

[5] = target: Casein kinase II subunit alpha (Homo sapiens) (UniProt P68400); conditions: at 1 µM
[6] = target: T2, Inhibitor of nuclear factor kappa-B kinase subunit alpha (Homo sapiens) (UniProt O15111); conditions: at 0.1 µM
T2 sequence (whole entry): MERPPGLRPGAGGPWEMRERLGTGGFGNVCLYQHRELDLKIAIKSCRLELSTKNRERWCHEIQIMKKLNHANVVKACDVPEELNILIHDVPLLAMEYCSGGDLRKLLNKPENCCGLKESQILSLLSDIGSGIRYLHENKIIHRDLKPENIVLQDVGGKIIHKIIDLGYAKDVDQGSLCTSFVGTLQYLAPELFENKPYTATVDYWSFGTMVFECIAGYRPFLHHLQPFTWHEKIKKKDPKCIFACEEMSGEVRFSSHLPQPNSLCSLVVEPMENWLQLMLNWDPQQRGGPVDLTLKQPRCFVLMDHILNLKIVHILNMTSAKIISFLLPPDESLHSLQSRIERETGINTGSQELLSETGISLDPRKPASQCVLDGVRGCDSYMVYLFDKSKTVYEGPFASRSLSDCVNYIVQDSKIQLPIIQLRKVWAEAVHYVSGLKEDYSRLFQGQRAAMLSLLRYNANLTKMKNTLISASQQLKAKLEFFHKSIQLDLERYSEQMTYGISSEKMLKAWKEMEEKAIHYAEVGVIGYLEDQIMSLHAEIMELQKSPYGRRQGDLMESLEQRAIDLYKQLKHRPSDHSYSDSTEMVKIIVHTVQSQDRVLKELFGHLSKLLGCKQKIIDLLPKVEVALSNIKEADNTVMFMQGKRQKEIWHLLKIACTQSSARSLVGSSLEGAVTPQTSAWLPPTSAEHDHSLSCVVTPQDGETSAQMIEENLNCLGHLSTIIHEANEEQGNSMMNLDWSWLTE

[7] = target: T2, Inhibitor of nuclear factor kappa-B kinase subunit alpha (Homo sapiens); conditions: at 1 µM
[8] = target: T3, Inhibitor of nuclear factor kappa-B kinase subunit beta (Homo sapiens) (UniProt O14920); conditions: at 0.1 µM
T3 sequence (whole entry): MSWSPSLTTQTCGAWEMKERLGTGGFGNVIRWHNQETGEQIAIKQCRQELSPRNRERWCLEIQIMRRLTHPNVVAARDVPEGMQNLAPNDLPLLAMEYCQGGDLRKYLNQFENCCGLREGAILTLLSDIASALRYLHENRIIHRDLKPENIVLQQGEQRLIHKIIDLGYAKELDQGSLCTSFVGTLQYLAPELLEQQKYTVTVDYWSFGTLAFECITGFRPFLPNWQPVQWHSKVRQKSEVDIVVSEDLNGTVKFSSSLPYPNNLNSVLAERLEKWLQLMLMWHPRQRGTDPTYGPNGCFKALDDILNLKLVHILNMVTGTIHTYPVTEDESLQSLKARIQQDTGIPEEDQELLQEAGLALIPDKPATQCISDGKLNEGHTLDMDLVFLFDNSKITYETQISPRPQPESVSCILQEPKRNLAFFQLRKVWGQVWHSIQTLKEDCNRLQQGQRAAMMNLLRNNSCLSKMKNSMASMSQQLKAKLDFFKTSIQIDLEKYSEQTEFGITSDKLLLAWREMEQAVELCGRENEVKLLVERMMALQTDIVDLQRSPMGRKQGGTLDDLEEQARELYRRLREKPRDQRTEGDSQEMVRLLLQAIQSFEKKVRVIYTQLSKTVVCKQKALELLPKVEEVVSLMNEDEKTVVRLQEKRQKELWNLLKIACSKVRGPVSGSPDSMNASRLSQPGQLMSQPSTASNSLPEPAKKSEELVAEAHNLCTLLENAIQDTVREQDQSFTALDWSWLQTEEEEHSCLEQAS

[9] = target: T3, Inhibitor of nuclear factor kappa-B kinase subunit beta (Homo sapiens); conditions: at 1 µM
[10] = target: T4, Inhibitor of nuclear factor kappa-B kinase subunit epsilon (Homo sapiens) (UniProt Q14164); conditions: at 0.1 µM
T4 sequence (whole entry): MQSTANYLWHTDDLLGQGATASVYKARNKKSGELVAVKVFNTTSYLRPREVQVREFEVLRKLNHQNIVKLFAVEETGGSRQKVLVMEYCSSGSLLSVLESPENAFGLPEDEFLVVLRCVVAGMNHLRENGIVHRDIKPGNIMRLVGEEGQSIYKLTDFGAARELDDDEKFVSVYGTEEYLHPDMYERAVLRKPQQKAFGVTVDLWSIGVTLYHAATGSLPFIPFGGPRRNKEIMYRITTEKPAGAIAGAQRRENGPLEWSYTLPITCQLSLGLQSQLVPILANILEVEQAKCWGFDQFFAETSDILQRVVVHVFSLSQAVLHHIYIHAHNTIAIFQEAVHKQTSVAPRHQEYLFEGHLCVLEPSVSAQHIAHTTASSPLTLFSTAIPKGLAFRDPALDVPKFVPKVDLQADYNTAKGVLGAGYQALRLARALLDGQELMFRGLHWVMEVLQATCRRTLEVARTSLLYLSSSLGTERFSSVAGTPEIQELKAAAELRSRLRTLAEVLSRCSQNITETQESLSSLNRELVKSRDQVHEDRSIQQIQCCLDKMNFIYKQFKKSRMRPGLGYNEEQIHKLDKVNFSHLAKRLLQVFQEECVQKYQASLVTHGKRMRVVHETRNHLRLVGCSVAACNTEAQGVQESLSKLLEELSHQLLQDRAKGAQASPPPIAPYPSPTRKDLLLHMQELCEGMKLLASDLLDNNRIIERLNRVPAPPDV

[11] = target: T4, Inhibitor of nuclear factor kappa-B kinase subunit epsilon (Homo sapiens); conditions: at 1 µM
[12] = target: T5, Serine/threonine-protein kinase Nek1 (Homo sapiens) (UniProt Q96PY6); conditions: at 0.1 µM
T5 sequence (whole entry): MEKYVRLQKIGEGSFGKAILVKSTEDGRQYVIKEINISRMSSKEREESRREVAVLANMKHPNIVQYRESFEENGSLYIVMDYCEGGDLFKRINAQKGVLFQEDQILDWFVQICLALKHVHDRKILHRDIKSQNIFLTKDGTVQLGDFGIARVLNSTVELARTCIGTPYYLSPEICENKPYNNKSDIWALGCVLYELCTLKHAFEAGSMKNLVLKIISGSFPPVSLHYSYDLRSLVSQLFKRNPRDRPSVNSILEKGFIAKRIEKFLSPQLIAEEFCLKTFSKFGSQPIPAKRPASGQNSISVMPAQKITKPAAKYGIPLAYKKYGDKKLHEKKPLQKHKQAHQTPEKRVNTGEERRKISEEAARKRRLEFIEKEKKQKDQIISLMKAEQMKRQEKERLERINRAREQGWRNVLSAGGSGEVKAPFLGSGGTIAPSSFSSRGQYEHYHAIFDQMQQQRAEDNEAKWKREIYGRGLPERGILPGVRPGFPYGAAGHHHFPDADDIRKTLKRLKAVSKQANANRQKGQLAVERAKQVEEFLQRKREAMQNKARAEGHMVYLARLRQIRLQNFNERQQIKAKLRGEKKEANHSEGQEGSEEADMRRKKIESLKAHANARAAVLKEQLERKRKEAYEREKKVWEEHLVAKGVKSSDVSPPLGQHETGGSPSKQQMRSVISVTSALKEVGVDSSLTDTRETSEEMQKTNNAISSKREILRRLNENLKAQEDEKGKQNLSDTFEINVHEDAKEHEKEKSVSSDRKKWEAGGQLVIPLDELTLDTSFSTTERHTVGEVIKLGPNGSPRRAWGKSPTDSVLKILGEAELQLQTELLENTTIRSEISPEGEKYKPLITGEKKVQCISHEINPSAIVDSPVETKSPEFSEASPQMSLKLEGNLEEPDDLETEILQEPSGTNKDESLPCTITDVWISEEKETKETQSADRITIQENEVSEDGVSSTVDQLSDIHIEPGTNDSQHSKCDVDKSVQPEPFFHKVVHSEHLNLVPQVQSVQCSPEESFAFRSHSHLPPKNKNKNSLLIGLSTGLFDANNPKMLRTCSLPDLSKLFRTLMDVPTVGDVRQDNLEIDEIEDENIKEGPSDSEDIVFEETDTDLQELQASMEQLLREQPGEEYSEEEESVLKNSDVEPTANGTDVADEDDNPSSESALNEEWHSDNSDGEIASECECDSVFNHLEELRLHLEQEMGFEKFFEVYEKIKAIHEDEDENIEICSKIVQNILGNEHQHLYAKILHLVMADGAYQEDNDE

[13] = target: T5, Serine/threonine-protein kinase Nek1 (Homo sapiens); conditions: at 1 µM
[14] = target: T6, Serine/threonine-protein kinase Nek2 (Homo sapiens) (UniProt P51955); conditions: at 0.1 µM
T6 sequence (whole entry): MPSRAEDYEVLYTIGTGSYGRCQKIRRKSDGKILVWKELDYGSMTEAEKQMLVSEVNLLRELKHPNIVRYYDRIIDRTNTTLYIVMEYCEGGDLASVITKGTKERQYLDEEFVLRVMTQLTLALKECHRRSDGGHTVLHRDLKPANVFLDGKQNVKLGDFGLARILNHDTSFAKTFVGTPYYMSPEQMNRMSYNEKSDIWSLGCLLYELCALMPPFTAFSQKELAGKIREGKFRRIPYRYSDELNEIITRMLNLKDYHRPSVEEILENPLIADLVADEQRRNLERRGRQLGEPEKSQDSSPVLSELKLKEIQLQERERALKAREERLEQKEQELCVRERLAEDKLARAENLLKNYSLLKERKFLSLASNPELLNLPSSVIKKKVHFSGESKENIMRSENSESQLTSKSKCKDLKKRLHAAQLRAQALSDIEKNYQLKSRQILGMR

[15] = target: T6, Serine/threonine-protein kinase Nek2 (Homo sapiens); conditions: at 1 µM
[16] = target: Serine/threonine-protein kinase Nek6 (Homo sapiens) (UniProt Q9HC98); conditions: at 0.1 µM
Sequence of Serine/threonine-protein kinase Nek6 (Homo sapiens) (Q9HC98 whole entry): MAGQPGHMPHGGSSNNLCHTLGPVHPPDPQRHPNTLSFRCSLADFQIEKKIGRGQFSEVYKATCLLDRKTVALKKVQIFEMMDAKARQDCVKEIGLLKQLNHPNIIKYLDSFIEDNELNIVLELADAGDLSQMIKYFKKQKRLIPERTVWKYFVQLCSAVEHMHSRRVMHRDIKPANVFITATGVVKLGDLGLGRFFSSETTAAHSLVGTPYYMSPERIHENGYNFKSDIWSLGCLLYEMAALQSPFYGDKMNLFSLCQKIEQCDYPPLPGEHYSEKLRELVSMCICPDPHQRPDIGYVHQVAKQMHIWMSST

[17] = target: Serine/threonine-protein kinase Nek6 (Homo sapiens) (UniProt Q9HC98); conditions: at 1 µM
[18] = target: Serine/threonine-protein kinase Nek7 (Homo sapiens) (UniProt Q8TDX7); conditions: at 0.1 µM
Sequence of Serine/threonine-protein kinase Nek7 (Homo sapiens) (Q8TDX7 whole entry, looked up): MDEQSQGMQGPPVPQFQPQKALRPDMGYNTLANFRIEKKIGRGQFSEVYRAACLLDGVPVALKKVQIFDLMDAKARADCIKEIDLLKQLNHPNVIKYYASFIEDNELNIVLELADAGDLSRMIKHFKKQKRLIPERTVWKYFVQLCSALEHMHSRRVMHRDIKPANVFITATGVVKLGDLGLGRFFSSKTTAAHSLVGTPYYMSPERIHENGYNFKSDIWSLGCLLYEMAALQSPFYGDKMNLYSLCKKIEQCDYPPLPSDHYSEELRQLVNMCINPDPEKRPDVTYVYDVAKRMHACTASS

[19] = target: Serine/threonine-protein kinase Nek7 (Homo sapiens) (UniProt Q8TDX7); conditions: at 1 µM
[20] = target: T7, Serine/threonine-protein kinase Nek9 (Homo sapiens) (UniProt Q8TD19); conditions: at 0.1 µM;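 note: reported value is the mean percent inhibition of NEK9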
T7 sequence (whole entry): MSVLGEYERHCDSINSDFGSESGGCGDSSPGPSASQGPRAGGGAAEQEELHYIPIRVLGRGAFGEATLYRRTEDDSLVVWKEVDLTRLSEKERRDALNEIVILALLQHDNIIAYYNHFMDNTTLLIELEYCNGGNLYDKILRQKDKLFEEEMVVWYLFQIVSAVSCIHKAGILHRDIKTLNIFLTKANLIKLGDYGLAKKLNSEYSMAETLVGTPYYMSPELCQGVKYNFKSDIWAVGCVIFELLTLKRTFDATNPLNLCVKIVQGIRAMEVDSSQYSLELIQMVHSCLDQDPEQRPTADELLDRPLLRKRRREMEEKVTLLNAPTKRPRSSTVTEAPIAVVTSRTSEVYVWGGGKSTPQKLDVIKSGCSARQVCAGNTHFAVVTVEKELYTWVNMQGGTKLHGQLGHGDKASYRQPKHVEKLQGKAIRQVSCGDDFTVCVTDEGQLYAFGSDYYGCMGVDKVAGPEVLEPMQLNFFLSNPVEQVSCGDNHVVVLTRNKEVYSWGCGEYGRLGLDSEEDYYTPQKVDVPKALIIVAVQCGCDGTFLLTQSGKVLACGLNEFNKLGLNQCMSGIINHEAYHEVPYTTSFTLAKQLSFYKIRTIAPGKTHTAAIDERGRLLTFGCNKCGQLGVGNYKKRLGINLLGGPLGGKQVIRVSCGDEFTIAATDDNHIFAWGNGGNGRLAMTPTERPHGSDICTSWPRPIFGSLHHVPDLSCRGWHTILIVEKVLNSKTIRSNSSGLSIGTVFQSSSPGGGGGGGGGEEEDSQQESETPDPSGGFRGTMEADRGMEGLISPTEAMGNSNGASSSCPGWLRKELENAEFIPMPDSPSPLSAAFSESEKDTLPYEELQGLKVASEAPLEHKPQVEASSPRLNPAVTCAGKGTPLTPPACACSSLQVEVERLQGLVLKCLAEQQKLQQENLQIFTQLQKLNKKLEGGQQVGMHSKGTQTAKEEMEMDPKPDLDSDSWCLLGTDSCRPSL

Sequence of Sphingosine kinase 1 (Homo sapiens) (Q9NYA1 whole entry): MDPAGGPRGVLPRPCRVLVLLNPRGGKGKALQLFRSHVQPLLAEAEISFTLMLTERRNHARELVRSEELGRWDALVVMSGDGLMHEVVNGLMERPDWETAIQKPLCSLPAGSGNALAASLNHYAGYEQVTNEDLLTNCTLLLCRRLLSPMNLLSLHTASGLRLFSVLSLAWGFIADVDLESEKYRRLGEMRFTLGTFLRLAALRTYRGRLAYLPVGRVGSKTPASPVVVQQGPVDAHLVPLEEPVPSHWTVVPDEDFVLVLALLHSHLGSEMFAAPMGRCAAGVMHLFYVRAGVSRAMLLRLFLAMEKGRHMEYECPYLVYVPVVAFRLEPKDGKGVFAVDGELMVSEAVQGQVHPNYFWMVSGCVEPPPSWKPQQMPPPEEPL

SMILES	inhibition [1]	inhibition [2]	inhibition [3]	inhibition [4]	inhibition [5]	inhibition [6]	inhibition [7]	inhibition [8]	inhibition [9]	inhibition [10]	inhibition [11]	inhibition [12]	inhibition [13]	inhibition [14]	inhibition [15]	inhibition [16]	inhibition [17]	inhibition [18]	inhibition [19]	inhibition [20]
CS(=O)(=O)Nc1ccc(-c2cc(-c3ccccc3)cc(C(N)=O)c2N)cc1	2.51%	-0.04%	-0.67%	0.89%	2.26%	1.46%	4.19%	6.82%	27.4%	0.29%	1.3%	1.84%	1.25%	4.07%	2.73%	1.42%	-0.5%	1.35%	6.39%	2.67%
Cc1nnc(-c2cccc(-c3ccc(C(=O)NCC4CC4)cc3)c2)o1	-1.04%	0.67%	-1.45%	5.98%	8.99%	-9.01%	-3.16%	6.42%	5.6%	7.79%	8.77%	3.27%	4%	6.76%	5.41%	2.74%	6.86%	4.29%	4.11%	4.46%
